# Test results as given in the supplement of paper PMC8728848.
# About 410 targets per protein were measured; listed, in parts, are those with the strongest signals and a random draw of the rest.
# Tests used:
# Assay in all cases: glycan array binding signal (z-score within array); higher = stronger binding
# Settings in all cases: glycan notation: IUPAC condensed, linker removed
# [1] = target: Fuc(a1-2)Gal(b1-3)GalNAc(a1-3)[Fuc(a1-2)]Gal(b1-4)GlcNAc
# Summary of the method: (§1)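 Negative Z-scores can be read as non-binding. The Z-score is calculated within each array and then averaged across arrays of one protein sequence at different concentrations or buffers and across linkers. Arrays, 3228 in all, were curated from the Consortium for Functional Glycomics database and kept only where the protein sequence was available.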
# [2] = target: Fuc(a1-2)Gal(b1-3)GlcNAc(b1-3)[Gal(b1-4)GlcNAc(b1-6)]Gal(b1-4)Glc
# Summary of the method: as §1
# [3] = target: Fuc(a1-2)Gal(b1-4)[Fuc(a1-3)]GlcNAc(b1-3)GalNAc
# Summary of the method: as §1
# [4] = target: Fuc(a1-2)[Gal(a1-3)]Gal(b1-4)GlcNAc(b1-3)GalNAc
# Summary of the method: as §1
# [5] = target: Fuc(a1-2)[GalNAc(a1-3)]Gal(b1-4)GlcNAc(b1-3)GalNAc
# Summary of the method: as §1
# [6] = target: Fuc(a1-2)[GalNAc(a1-3)]Gal(b1-4)[Fuc(a1-3)]GlcNAc
# Summary of the method: as §1
# [7] = target: Fuc(a1-3)[Gal(b1-4)]GlcNAc(b1-2)Man(a1-3)[Fuc(a1-3)[Gal(b1-4)]GlcNAc(b1-2)Man(a1-6)]Man(b1-4)GlcNAc(b1-4)[Fuc(a1-6)]GlcNAc
# Summary of the method: as §1
# [8] = target: Fuc(a1-3)[Gal(b1-4)]GlcNAc(b1-3)Gal(b1-3)[Fuc(a1-4)]GlcNAc
# Summary of the method: as §1
# [9] = target: Fuc(a1-3)[Gal3S(b1-4)]GlcNAc
# Summary of the method: as §1
# Fuc(a1-4)GlcNAc = target: Fuc(a1-4)GlcNAc
# Summary of the method: as §1
# [10] = target: Gal(a1-3)Gal(b1-4)GlcNAc(b1-6)GalNAc
# Summary of the method: as §1
# [11] = target: Gal(a1-4)Gal(b1-4)GlcNAc(b1-3)Gal(b1-4)Glc
# Summary of the method: as §1
# [12] = target: Gal(b1-3)GlcNAc(b1-2)Man(a1-3)[Gal(b1-3)GlcNAc(b1-2)Man(a1-6)]Man(b1-4)GlcNAc(b1-4)[Fuc(a1-6)]GlcNAc
# Summary of the method: as §1
# [13] = target: Gal(b1-3)GlcNAc(b1-2)Man(a1-3)[GlcNAc(b1-4)][Gal(b1-3)GlcNAc(b1-2)Man(a1-6)]Man(b1-4)GlcNAc(b1-4)GlcNAc
# Summary of the method: as §1
# [14] = target: Gal(b1-3)[Fuc(a1-4)]GlcNAc(b1-6)GalNAc
# Summary of the method: as §1
# [15] = target: Gal(b1-4)GalNAc(b1-3)[Fuc(a1-2)]Gal(b1-4)GlcNAc
# Summary of the method: as §1
# Gal(b1-4)GlcNAc = target: Gal(b1-4)GlcNAc
# Summary of the method: as §1
# [16] = target: Gal(b1-4)GlcNAc(b1-2)[Gal(b1-4)GlcNAc(b1-4)]Man(a1-3)[GlcNAc(b1-4)][Gal(b1-4)GlcNAc(b1-2)[Gal(b1-4)GlcNAc(b1-6)]Man(a1-6)]Man(b1-4)GlcNAc(b1-4)GlcNAc
# Summary of the method: as §1
# [17] = target: Gal(b1-4)GlcNAc(b1-3)Gal(b1-4)GlcNAc(b1-2)Man(a1-3)[Gal(b1-4)GlcNAc(b1-3)Gal(b1-4)GlcNAc(b1-2)Man(a1-6)]Man(b1-4)GlcNAc(b1-4)[Fuc(a1-6)]GlcNAc
# Summary of the method: as §1
# [18] = target: Gal(b1-4)GlcNAc(b1-3)Gal(b1-4)GlcNAc(b1-3)Gal(b1-4)GlcNAc(b1-2)Man(a1-3)[Gal(b1-4)GlcNAc(b1-3)Gal(b1-4)GlcNAc(b1-3)Gal(b1-4)GlcNAc(b1-2)Man(a1-6)]Man(b1-4)GlcNAc(b1-4)GlcNAc
# Summary of the method: as §1
# [19] = target: Gal(b1-4)GlcNAc(b1-3)Gal(b1-4)GlcNAc(b1-6)[Gal(b1-3)]GalNAc
# Summary of the method: as §1
# Gal6S(b1-4)Glc = target: Gal6S(b1-4)Glc
# Summary of the method: as §1
# GalNAc(a1-3)GalNAc = target: GalNAc(a1-3)GalNAc
# Summary of the method: as §1
# GalNAc(b1-3)Gal = target: GalNAc(b1-3)Gal
# Summary of the method: as §1
# [20] = target: GalNAc(b1-3)Gal(a1-4)Gal(b1-4)GlcNAc(b1-3)Gal(b1-4)Glc
# Summary of the method: as §1
binder,measurement,setting,value
"Protein L(A-C2) (Finegoldia magna), Q51912 (protein) ADEPIDLEKLEEKRDKENVGNLPKFDNEVKDGSENPMAKYPDFDDEASTRFETENNEFEEKKVVSDNFFDQSEHPFVENKEETPETPETDSEEEVTIKANLIFANGSTQTAEFKGTFEKATSEAYAYADTLKKDNGEYTVDVADKGYTLNIKFAGKEKTPEEPKEEVTIKANLIYADGKTQTAEFKGTFEEATAEAYRYADALKKDNGEYTVDVADKGYTLNIKFAGKEKTPEEPKEEVTIKANLIYADGKTQTAEFKGTFEEATAEAYRYADLLAKENGKYTVDVADKGYTLNIKFAGKEKTPEEPKEEVTIKANLIYADGKTQTAEFKGTFAEATAEAYRYADLLAKENGKYTADLEDGGYTINIRFAGKKVDEKPEEKEQVTIKENIYFEDGTVQTATFKGTFAEATAEAYRYADLLSKEHGKYTADLEDGGYTINIRFAGKEEPEETPEKPEVQDGYASYEEAEAAAKEALKNDDVNKSYTIRQGADGRYYYVLSPVEAEEEKPEAQNGYATYEEAEAAAKKALENDPINKSYSIRQGADGRYYYVLSPVEAE",glycan array binding signal (z-score),[1],-0.969
same,glycan array binding signal (z-score),[2],-0.355
same,glycan array binding signal (z-score),[3],2.89
same,glycan array binding signal (z-score),[4],6.17
same,glycan array binding signal (z-score),[5],-0.485
same,glycan array binding signal (z-score),[6],3.52
same,glycan array binding signal (z-score),[7],1.71
same,glycan array binding signal (z-score),[8],0.052
same,glycan array binding signal (z-score),[9],-0.101
same,glycan array binding signal (z-score),Fuc(a1-4)GlcNAc,-0.933
same,glycan array binding signal (z-score),[10],-0.284
same,glycan array binding signal (z-score),[11],-0.164
same,glycan array binding signal (z-score),[12],0.716
same,glycan array binding signal (z-score),[13],0.568
same,glycan array binding signal (z-score),[14],3.16
same,glycan array binding signal (z-score),[15],-0.365
same,glycan array binding signal (z-score),Gal(b1-4)GlcNAc,-0.975
same,glycan array binding signal (z-score),[16],-0.468
same,glycan array binding signal (z-score),[17],0.357
same,glycan array binding signal (z-score),[18],3.21
same,glycan array binding signal (z-score),[19],3.67
same,glycan array binding signal (z-score),Gal6S(b1-4)Glc,-0.354
same,glycan array binding signal (z-score),GalNAc(a1-3)GalNAc,-0.445
same,glycan array binding signal (z-score),GalNAc(b1-3)Gal,-0.354
same,glycan array binding signal (z-score),[20],0.127
